Screening results from PubChem.
Most compounds without a hit are left out; they make up all but 8% or so of the library.
FMDV inh: High Throughput Screening for Foot and Mouth Disease Virus Antivirals; AID 1159524, 2015; hit rate 1.2% among 410,000; FMDV antiviral cell-based qHTS; Potency, µM (titrated, usually from 57.9 µM), for the others: at the highest dose activity change, negative = inhibition, actives largely listed as inhibitors; calls by dose curve; tested in HEK293T cells; further: read-out not given here; potency means the concentration at half of the fitted maximal effect; on the % scale 0 is the no-effect control and ±100 the full control effect; nearly all actives have a fitted effect of over 45% in size
Lassa entry inh: qHTS for Inhibitors of binding or entry into cells for Lassa Virus; AID 540256, 2011; hit rate 1.2% among 300,000; Lassa virus pseudotype entry inhibition, cell reporter; Potency, µM (titrated, usually from 37.9 µM), without a hit: top-dose activity change, negative = inhibition, usual class: inhibitors; calls by dose curve; tested in HEK293 cells; further: potency means the concentration at half of the fitted maximal effect; on the % scale 0 is the no-effect control and ±100 the full control effect; nearly all actives have a fitted effect of over 50% in size
HCV inh: qHTS Assay for Inhibitors of Hepatitis C Virus (HCV); Huh7.5.1 HCVcc-Cre infection, luciferase reporter, 44 h; Potency, µM (series often up to 41.8 µM), without a hit: at the highest dose activity change, negative = inhibition, hits mostly inhibitors; hit rate 3.4% among 340,000; AID 651820, 2012; active means well fitted inhibition curve with a large enough effect; inconclusive means small, poorly fitted or top-dose-only effect, or another doubt; inactive means no such curve, though single readings can be large or run the other way; further: potency means the concentration at half of the fitted maximal effect; on the % scale 0 is the no-effect control and ±100 the full control effect
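Infectious HCV cell culture screen: compound-treated cells (1,000/well, pre-plated 4 h) are infected with HCVcc-Cre at roughly 0.5 moi and grown 44 h. Infection is quantified by luciferase signal after 15 min substrate incubation at room temperature.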
HCMV antiviral: qHTS Assay for inhibitors of the human cytomegalovirus (HCMV); HFF cells, HCMV-luciferase reporter, 72 h; stronger effect = lower value; activity change, negative = inhibition, % at 57.5 µM; hit rate 4.5% among 410,000; in the data active means activity change below about -60%; inconclusive means no clear call, values can overlap the other calls; inactive means above about -39%; further: on the % scale 0 is the no-effect control and ±100 the full control effect
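Two compound doses tested in HFFs infected with HCMV-luciferase, MOI 1 PFU/cell, 72 h at 37C. Lysate luminescence read with OneGlo; data normalized against buffer-only and 10uM Salinomycin inhibitor controls.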
SARS PLpro yeast: qHTS of Yeast-based Assay for SARS-CoV PLP; S. cerevisiae expressing SARS-CoV PLpro, growth rescue; Potency, µM (titrated, usually from 32.9 µM), for inactives: at the highest dose activity, positive = growth rescue, most hits filed as activators; hit rate 0.19% among 330,000; calls by dose curve; further: potency means the concentration at half of the fitted maximal effect; 0% is about no effect; nearly all actives have a fitted effect of over 55% in size
MARV entry inh: qHTS for inhibitors of binding or entry into cells for Marburg Virus; Potency, µM (top dose mostly 37.8 µM), inactives show top-dose activity change, negative = inhibition, most hits filed as inhibitors; hit rate 1.8% among 300,000; Marburg virus pseudotyped entry inhibition, cell reporter; calls by dose curve; tested in HEK293 cells; further: potency means the concentration at half of the fitted maximal effect; on the % scale 0 is the no-effect control and ±100 the full control effect
* marks the source's active call; other numbers are inactive results; ? = inconclusive; · = not tested or not shown; [ ] = another dose, or the depositor's remark.

SMILES	FMDV inh	Lassa entry inh	HCV inh	HCMV antiviral	SARS PLpro yeast	MARV entry inh
CCCCC(=O)Nc1nc2ccc3nc(C)sc3c2s1	30%	·	7.9µM*	-22	-16%	·
Cn1c(/C(C#N)=C/C2CC=CCC2)nc2ccccc21 (centres undefined)	·	-22%	5%	-16	1%	-28%
Cc1oc(-c2cccc(Cl)c2)nc1CS(=O)(=O)CC(=O)NC1CCCC1	-5%	-6%[46.1 µM]	-7%	-62*	3%	7%[46.1 µM]
CCOCCCNC(=S)N1CCC(NC(=O)C23CC4CC(CC(C4)C2)C3)CC1	-6%	-5%	4%	-30	1%	9%
CSC1=NC(=O)C2=C3CC(C)(C)OCC3SC2=N1 (centres undefined)	·	·	·	·	·	14%[46.1 µM]
COCCn1c(C)cc(C(=O)COC(=O)c2cccc(O)c2)c1C	11µM*	·	-17%	-36	-4%	·
CCCn1c(=N)n(CC(O)COc2cccc(C)c2)c2ccccc21 (centres undefined)	?	-20%	?	12	7%	8.2µM*
Brc1ccc(-c2c[n+]3c(n2-c2ccccc2)SCC3)cc1	?	?	-15%	-73*	-1%	-5%[46.1 µM]
CCOc1ccc(N(CC(=O)NC2CCCCC2)S(=O)(=O)c2ccccc2)cc1	15%	·	1%	-23	-2%	18%[46.1 µM]
O=C([C@H]1[C@H](CO)[C@H]2Cn3c(cccc3=O)[C@@H]1N2C(=O)c1ccc(F)cc1)N1CCCCC1	·	·	·	14	·	·
CC(C)(C)c1nc2ccc(NS(=O)(=O)c3ccc(F)c(F)c3F)cc2[nH]1	-10%	-12%	-5%	-66*	2%	0%[46.1 µM]
COc1ccccc1-c1cc2c(Nc3ccc(NC(C)=O)cc3)nccc2[nH]1	·	·	·	-5	·	·
CC(O)(COc1ccccc1)c1ccc2c(c1)CN(Cc1ccc3nsnc3c1)CCO2 (centres undefined)	-16%	·	·	·	·	·
Cc1cccc(CNC(=O)C2CCN(c3nn4cc(-c5ccc(F)cc5)nc4s3)CC2)c1	39%	?	·	0	·	·
Cc1cccc(N(C(=O)CNC(=O)c2ccco2)C(C(=O)NC2CCCC2)c2ccncc2)c1 (centres undefined)	-6%	11%	13%	-13	2%	-13%
COc1ccc(S(=O)(=O)NCCSc2nnnn2-c2ccccc2)cc1OC	10%	-26%[46.1 µM]	·	2	·	11%[46.1 µM]
CCOC(=O)C1=C(C)NC2=C(C(=O)CCC2)C1c1cc(OC)ccc1OC (centres undefined)	28%	11%	-2%	-26	11%	-10%
CCOc1ccccc1Nc1ncnc2ccccc12	-32%	-8%	10µM*	-17	-2%	-10%
CCCOc1ccc(-c2nnc(-c3ccncc3)o2)cc1	5%	-1%	11µM*	23	0%	5%
CCOC(=O)[C@]12Cc3cc(C)ccc3[C@H]1N(C1CCCCC1)C(=O)c1cc(OC)ccc12	3.5µM*	·	·	-104*	·	·
O=C(NCC1CCN(Cc2cccc(Cl)c2)CC1)Nc1ccccc1Cl	-18%	26%[46.1 µM]	?	11	-1%	?
C/C=C/c1ccc(OCC(O)CN2CCCCC2CC)c(OC)c1 (centres undefined)	-9%	-5%	2.5µM*	-38	-2%	-23%[46.1 µM]
O=C(CSc1ncnc2c1cnn2-c1ccccc1Cl)N1CCN(C(=O)c2ccco2)CC1	35µM*	?	-25%	24	-4%	-23%[46.1 µM]
CC(=O)c1ccc(N2CCN(C(=O)c3cc4c(C)nc5ccccc5c4o3)CC2)cc1	?	·	14%	?	2%	·
COc1ccc(NC2C(c3ccc(OC)cc3)=Nc3ccccc3-n3nnnc32)cc1 (centres undefined)	·	·	·	-3	·	·
Cn1cncc1C#Cc1c(-c2ccc(S(C)(=O)=O)cc2)sc2ccccc12	?	·	4%	-29	-5%	·
CCc1ccc(N(CC)C(=O)c2ccc3c(=O)n4c(nc3c2)CCCCC4)cc1	40µM*	-24%[46.1 µM]	·	-21	·	-20%[46.1 µM]
CCN(CC)S(=O)(=O)c1ccc2c(c1)nc(CCC(=O)Nc1cccc(C(F)(F)F)c1)n2CC	-10%	?	?	7	4%	11µM*
